In the supplement of paper PMC6555819 one finds PBM binding z-score data, which are given here for seven sequences.

Holding throughout (test): PBM binding z-score (relative to random genomic background probes); higher = stronger binding; sequences stand for … in GC…GCGATTGACAGCGTAGAATGAAGG
Test [1] relates to FXR:RXRa (NR concentration 270 nM, RXRa partner concentration 90 nM). The essentials: (§1)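 On custom Agilent 4×180K arrays, double-stranded probes with 34-nt variable regions carried direct-repeat seeds, single-nucleotide variants, half-site ablations or random human genomic background. Ligand-free nuclear receptor dimers were applied for 1 h, and binding was read with antibodies against each partner (one per run). Binding z-scores come from regression-normalized fluorescence, with the random background probes as reference.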

For test [2], the system named is LXRa:RXRa (NR concentration 270 nM, RXRa partner concentration 90 nM). The essentials:
as §1

Test [3] relates to LXRa homodimer (NR concentration 270 nM). The essentials: as §1
Test [4] deals with LXRb:RXRa (NR concentration 270 nM, RXRa partner concentration 90 nM). The essentials: as §1
In test [5] the test system is LXRb homodimer (NR concentration 270 nM). The essentials: as §1
Test [6] relates to PPARa:RXRa (NR concentration 270 nM, RXRa partner concentration 90 nM). The gist of the method:
as §1

The test system of test [7] is PPARg:RXRa (NR concentration 180 nM, RXRa partner concentration 90 nM). The essentials:
as §1

Test [8] deals with PPARg:RXRa 270nM:90nM, anti-RXR (NR concentration 270 nM, RXRa partner concentration 90 nM). The essentials: as §1
For test [9], the system named is PPARg:RXRa 30nM:10nM, anti-RXR (NR concentration 30 nM, RXRa partner concentration 10 nM). The essentials:
as §1

For test [10], the system named is PPARg:RXRa 90nM:30nM, anti-RXR (NR concentration 90 nM, RXRa partner concentration 30 nM). The gist of the method:
as §1

Test [11] concerns PPARg:RXRa DBDmut IVT, anti-RXR (DBD mutation: RXRa K156A/R161A, NR concentration 270 nM, RXRa partner concentration 90 nM). The gist of the method:
as §1

Test [12] has as its system PPARg:RXRa IVT, anti-PPARg (NR concentration 270 nM, RXRa partner concentration 90 nM). The essentials:
as §1

For test [13], the system named is PPARg DBDmut:RXRa IVT, anti-PPARg (DBD mutation: PPARg1 K132A/R137A, NR concentration 270 nM, RXRa partner concentration 90 nM). The essentials: as §1
Test [14] has as its system PPARg DBDmut IVT, anti-PPARg (DBD mutation: PPARg1 K132A/R137A, NR concentration 270 nM). The gist of the method:
as §1

Test [15] concerns PPARg homodimer (NR concentration 180 nM). The essentials:
as §1

Test [16] concerns PXR:RXRa (NR concentration 270 nM, RXRa partner concentration 90 nM). The gist of the method: as §1
For test [17], the system named is PXR homodimer (NR concentration 270 nM). The essentials:
as §1

The subject of test [18] is RARa:RXR (NR concentration 270 nM, RXRa partner concentration 90 nM). The essentials: as §1
The subject of test [19] is RARa homodimer (NR concentration 270 nM). The gist of the method: as §1
Test [20] deals with RARb:RXRa (NR concentration 270 nM, RXRa partner concentration 90 nM). The essentials:
as §1

As for AGTCAAAATTCATCTAGGTAACGTAAGATATGCT, the PBM binding z-score in test [1] is -0.194; in test [2], -0.373; in test [3], -0.0496; in test [4], -0.0959; in [5], -0.222; in [6] it was 0.0588. Moreover, the PBM binding z-score in test [7] was found to be 1.19; in test [8], 0.183; in test [9], 0.359; in test [10], 0.0171; in [11], 0.746; in test [12] it was 2.03. In addition, the PBM binding z-score is 1.05 in test [13]; 0.853 in [14]; 0.212 in [15]; -0.186 in test [16]; 0.107 in [17]; 0.122 in test [18]. The PBM binding z-score in [19] turned out to be 0.616; in [20], 0.168.

For the sequence GGAACGAGGGCAAAGTTGATAGCGTCTGTCGACG, the PBM binding z-score in [1] is 1.43; in [2], 1.07; in test [3], -0.457; in test [4], 0.901; in test [5] it was -0.56; in test [6], 4.27. The PBM binding z-score in test [7] was found to be 7.58; in [8] it was 7.44; in [9] it was 6.55; in test [10] it was 7.74; in [11] it was 4.61; in [12] it was 4.26. Also, the PBM binding z-score in test [13] is 0.324; in test [14], -0.0322; in test [15] it was 0.905; in test [16], 1.2; in test [17] it was -0.0837; in test [18], 1.7. Also, the results for the PBM binding z-score in [19] and in [20] were -0.604 and 2.48, respectively.

As to CCTGGGAGGACAACAGGAGGTCAGAGCTGCCAGA, the PBM binding z-score in test [1] was 1.53; in test [2], 2.1; in test [3], 2.07; in test [4], 1.57; in test [5] it was -0.371; in test [6], 2.15. Also, the PBM binding z-score in test [7] is 0.479; in [8], 0.597; in [9], -0.563; in test [10], 0.161; in test [11], -0.657; in [12], 0.776. In addition, the PBM binding z-score in [13] was -0.434; in [14] it was -1.21; in [15], 1.8; in test [16] it was 2.12; in [17], 0.631; in test [18], 2.3. Besides, the values for the PBM binding z-score in test [19] and in test [20] were 1.11 and 2.95, respectively.

Take GCTGCTAGGTCGGGTTGGTCAGCTAACGGGTACG: the PBM binding z-score in [1] is -0.105; in test [2] it was -0.0902; in test [3], -0.312; in test [4] it was -0.21; in test [5], -0.573; in [6] it was -0.124. Also, the PBM binding z-score in test [7] is -0.576; in test [8], -0.344; in [9], -0.825; in test [10], -0.553; in test [11] it was 0.38; in test [12] it was 0.339. The PBM binding z-score in test [13] was -1.51; in test [14], -0.0499; in test [15], -0.349; in test [16] it was -0.0179; in test [17], -0.16; in test [18] it was -0.157. Besides, the PBM binding z-score was -1.16 in test [19] and 1.16 in test [20].

With CGTCCAAGGTAATAGGAGGTCAGTGAAGACAGAT, the PBM binding z-score is 1.29 in test [1]; 5.47 in test [2]; 3.58 in test [3]; 2.99 in [4]; -0.518 in test [5]; 2.14 in [6]. The PBM binding z-score is 0.506 in test [7]; 0.791 in [8]; -0.301 in test [9]; 0.264 in test [10]; 0.553 in test [11]; 1.63 in test [12]. Further, the PBM binding z-score was 0.188 in [13]; -0.16 in test [14]; 1.61 in [15]; 2.8 in test [16]; 0.938 in test [17]; 2.15 in test [18]. The PBM binding z-score in [19] turned out to be 1.12; in test [20], 2.23.

Consider CCTACAGGGCCATTCAGAGGTCATTGATCATATG, for which the PBM binding z-score in [1] worked out at 3.14; in test [2], 4.65; in test [3] it was 6.45; in test [4], 3.82; in [5], 0.447; in test [6] it was 3.5. For the same sequence, the PBM binding z-score in test [7] was determined as 0.853; in test [8], 1.79; in test [9] it was 0.168; in test [10], 0.721; in test [11], 0.235; in test [12] it was 0.996. Further, the PBM binding z-score was -0.322 in test [13]; -0.38 in test [14]; 1.96 in test [15]; 5.17 in [16]; 2.91 in [17]; 5.04 in test [18]. For the same sequence, the PBM binding z-score was 0.639 in test [19] and 3.47 in [20].

Turning to ACTATTAGTTGACTTAAGGCAACCGATACGACGC, the PBM binding z-score came to 0.413 in test [1]; 0.299 in test [2]; 0.175 in [3]; 0.537 in test [4]; 1.03 in [5]; 0.139 in test [6]. The PBM binding z-score in test [7] is 0.967; in [8], 0.607; in test [9], 0.511; in test [10] it was 0.394; in [11], 0.219; in test [12], 0.392. The PBM binding z-score in [13] was 0.915; in test [14], 1.11; in [15] it was 0.0202; in [16], 0.21; in [17], -0.0343; in test [18] it was 1.43. In addition, the values for the PBM binding z-score in [19] and in test [20] were 0.466 and 0.296, respectively.
